The campaign covered roughly 400,000 compounds. About 13,000 (3.2%) were called active. Another 18% or so got no clear call; they are omitted. Calls follow the shape of the dose curve; as a rule, active = well fitted cell-killing curve with a large enough effect; inconclusive = small, poorly fitted or top-dose-only effect, or effect the other way; inactive = flat fitted curve, though single readings scatter. The list comes from a sample in which actives are over-represented; it also holds similar structures and randomly drawn compounds. Entries that show only a call come without a potency.
test: qHTS assay for MDR1-selective chemotherapeutics: Primary screen using the drug-selected MDR subline cells KB-V1; conditions: KB-V1 MDR cells viability, CellTiter-Glo, 72 h; series mostly up to 46.1 µM; also: nearly all actives have a fitted effect of over 60% in size
Text: A prime difficulty in effectively treating cancer is the development of cellular resistance to multiple structurally unrelated anticancer drugs, a phenomenon known as multidrug resistance (MDR). […] Numerous strategies to overcome P-gp-mediated MDR have been explored, including the design of drugs that evade recognition and efflux, and development of inhibitors to block efflux and restore drug accumulation. […] An alternative approach is to exploit resistance by identifying drugs that target MDR cells over the non-resistant parental cells from which they were selected. […] The development of MDR1-selective agents represents a new strategy for resolving multidrug resistance, as it remains a long-standing clinical challenge for cancer chemotherapy.
Our goal is to identify compounds that selectively kill P-gp-expressing MDR cells. We will identify MDR1-selective compounds by comparing toxicity of compounds in the screening library against parental, drug-naive (KB-3-1) adenocarcinoma cells as well as their drug-selected MDR sub-line (KB-V1). The differential toxicity of compounds against these two cell lines will be used to identify MDR1-selective compounds, whose cytotoxicity is potentiated, rather than diminished, by P-gp expression. This assay will be utilized to conduct a quantitative high-throughput screen (qHTS) in collaboration with the NIH Chemical Genomics Center to identify selective agents, and probe hits arising from the screen will be validated using secondary assays and characterized through a well-established follow-up research program. This screen was run against the entire NCGC library collection of about 400,000 compounds.
NIH Molecular Libraries Probe Production Network [MLPCN]
NIH Chemical Genomics Center [NCGC]
PI: Michael Gottesman, National Cancer Institute, NIH
Briefly, 5 microL of media containing either KB-V1 cells (columns 1-2, 4-48) are dispensed into Greiner white, treated solid-bottom 1536-well assay plates (media-only control is added to column 3). Compounds are then transferred via Kalypsys pin tool equipped with 1536-pin array (10 nL slotted pins, V&P Scientific, San Diego, CA). Following addition of compound, the plates are incubated at 37 degrees C for 72 hours. CellTiter-Glo (2.5 µL/well) is then added, and the plates are read in a ViewLux reader (Perkin-Elmer, clear luminescence filter, 1 second exposure, 1x binning) following a 10 minute incubation. All cells are dispensed in DMEM phenol-red free media containing 10% FBS.
Library plates were screened starting from the lowest and proceeding to the highest concentration. Vehicle-only plates, with DMSO being pin-transferred to columns 5-48, will be inserted uniformly at the beginning and the end of each library in order to monitor and record any shifts in the background, which can be affected by reagent dispensers or loss in enzyme activity over time. Screening data will be corrected, normalized, and concentration-effect relationships will be derived by using publicly-available NCGC, NCATS curve fitting algorithms (http://ncgc.nih.gov/pub/openhts).
Potency is read from the fitted curve at half-maximal effect.

Question: Which Potency does the source give for `COc1ccc(CCNC(=S)N2CCN(S(=O)(=O)c3ccc(Cl)cc3)CC2)cc1` here?
Answer: inactive

Question: For `S=c1[nH]c(=S)c2n[nH]nc2[nH]1`, which Potency is on record?
Answer: inactive

Question: Which Potency does the source give for `O=C(COC(=O)CCc1ccc(S(=O)(=O)N2CCOCC2)cc1)Nc1cccc(Cl)c1` here?
Answer: inactive

Question: Which Potency does the source give for `O=C1NC[C@@H](CCCCN2CCN(CCc3ccc(O)cc3)C(=O)C2=O)N(CC2CCCCC2)C1=O` here?
Answer: inactive

Question: With `C/C(COc1ccccc1)=N\NC(=O)c1nnn(-c2nonc2N)c1-c1ccc(C)cc1` as the compound, how does the Potency read?
Answer: inactive

Question: Which Potency does the source give for `O=S(=O)(c1cccc(C(F)(F)F)c1)N1CCN(c2nc(-c3cccs3)nc3ccccc23)CC1` here?
Answer: inactive

Question: With `COc1cc(F)ccc1-c1cc(C(=O)NCC2CCCCC2)[nH]n1` as the compound, how does the Potency read?
Answer: inactive

Question: Which Potency does the source give for `Cc1ccccc1-c1nc(NC(C)C)nc2cc(-c3ccccc3)sc12` here?
Answer: inactive

Question: Which Potency does the source give for `N#Cc1ccc(C(=O)Nc2nc(-c3cccs3)c(C(=O)C(F)(F)F)s2)cc1` here?
Answer: 13 µM (active)

Question: With `COc1cc(CNc2ncnc3c2ncn3[C@H]2CN(Cc3cccs3)C[C@@H](CO)O2)cc(OC)c1OC` as the compound, how does the Potency read?
Answer: inactive

Question: For `Cc1ccn(CC(=O)N2N=C(C(F)F)CC2(O)C(F)F)n1` (stereo not drawn), which Potency is on record?
Answer: inactive

Question: With `N=c1n(Cc2ccc(Cl)cc2)c2ccccc2n1CC(O)c1ccco1` (stereo not drawn) as the compound, how does the Potency read?
Answer: 20.6 µM (active)

Question: For `Cc1ccc(C)c(NC(=S)NNC(=O)c2csc(C)c2)c1`, which Potency is on record?
Answer: 18.4 µM (active)

Question: For `COC(=O)c1c(NC(=O)COC(=O)[C@@H](NS(=O)(=O)c2ccccc2)C(C)C)sc2c1CCC2`, which Potency is on record?
Answer: 14.6 µM (active)

Question: With `CN(C)c1ccc(/C=C/C(=O)c2ccc(C(C)(C)C)cc2)cc1[N+](=O)[O-]` as the compound, how does the Potency read?
Answer: 18.4 µM (active)

Question: For `CCCS(=O)(=O)NC(=O)C1(C)CCCN(C(=O)c2ccnc(Cl)c2)C1` (stereo not drawn), which Potency is on record?
Answer: inactive

Question: For `CCc1nnc(SCC(=O)Nc2cc(OC)ccc2OC)nc1CC`, which Potency is on record?
Answer: inactive

Question: For `CCOC(=O)C1=C(c2ccccc2)Nc2ncnn2C1c1ccc(Cl)cc1` (stereo not drawn), which Potency is on record?
Answer: inactive

Question: Which Potency does the source give for `CC1CCN(C(=O)c2cccc(S(=O)(=O)N3CCCc4ccccc43)c2)CC1` here?
Answer: inactive

Question: With `c1coc(CNc2ncnc3ccccc23)c1` as the compound, how does the Potency read?
Answer: inactive

Question: For `COC(=O)c1ccc2nc(-c3ccc(Cl)cc3)c(Cc3cccc(F)c3)n2c1`, which Potency is on record?
Answer: inactive

Question: Which Potency does the source give for `C[C@H](NC(=O)CC[C@H]1O[C@@H](n2ccc(=O)[nH]c2=O)[C@H](O)[C@@H]1O)c1cccc2ccccc12` here?
Answer: inactive

Question: Which Potency does the source give for `COc1ccc(C(=O)ON=C2c3ccccc3-c3ccccc32)cc1OC` here?
Answer: inactive

Question: With `CCc1ccc(-c2nn(-c3ccccc3C)cc2C(=O)N2CCN(C3CCS(=O)(=O)C3)CC2)cc1` (stereo not drawn) as the compound, how does the Potency read?
Answer: 14.6 µM (active)

Question: Which Potency does the source give for `COc1ccccc1NC(=O)COC(=O)COc1ccccc1F` here?
Answer: inactive

Question: With `Cc1ccc(S(=O)(=O)N2C[C@@H](C)[C@]3(C2)[C@H](O)[C@H](OC(=O)NCc2ccccc2)C[C@H]2C(=O)N(c4ccccc4)C(=O)[C@H]23)cc1` as the compound, how does the Potency read?
Answer: inactive

Question: With `COc1cc(/C=N/NC(=O)Nc2ccccc2)ccc1OCCOc1ccccc1C` as the compound, how does the Potency read?
Answer: 2.31 µM (active)

Question: For `COCCCn1cc(CN2CC(N(C)C)CS2(=O)=O)nn1` (stereo not drawn), which Potency is on record?
Answer: inactive

Question: With `O=C1NC[C@H](Cc2ccc(O)cc2)N(C[C@@H]2CCCN2C[C@H](Cc2ccccc2)N2C[C@H](Cc3ccccc3)N(CC3CCCCC3)C(=O)C2=O)C1=O` as the compound, how does the Potency read?
Answer: inactive

Question: Which Potency does the source give for `Cn1nc(N)c2ncc(C(Cl)(Cl)Cl)nc21` here?
Answer: inactive

Question: For `CCCc1nc2ccccc2n1C(C)C(=O)NC(C)(C)C` (stereo not drawn), which Potency is on record?
Answer: inactive

Question: Which Potency does the source give for `Cc1ccc(CN2CC(N3CCC(Cc4ccccc4)CC3)CS2(=O)=O)cc1` (stereo not drawn) here?
Answer: inactive

Question: For `O=C(CN1CCSc2ccccc21)N1CCN(c2ccccc2)CC1`, which Potency is on record?
Answer: inactive

Question: Which Potency does the source give for `C[C@@H]1CN([C@@H](C)CO)C(=O)CCCn2nncc2CO[C@H]1CN(C)C(=O)Nc1ccc(C(F)(F)F)cc1` here?
Answer: inactive

Question: With `CC1(C)OC(=O)C2=C(C[C@@H](C3CCCCC3)O[C@@H]2c2ccc(Cl)cc2)O1` as the compound, how does the Potency read?
Answer: inactive

Question: For `COC(=O)c1ccc2nc(-c3ccc(OC)c(OC)c3)c(Cc3ccccc3)n2c1`, which Potency is on record?
Answer: inactive

Question: With `O=C(COc1ccccc1F)NC1CC1` as the compound, how does the Potency read?
Answer: inactive

Question: For `O=C(NC1CCCC1)C1CCN(C(=O)Nc2cccc(Cl)c2)CC1`, which Potency is on record?
Answer: inactive

Question: With `O=C(/C=C/c1ccccc1)N/C(=C/c1ccccc1)C(=O)Nc1ccccc1O` as the compound, how does the Potency read?
Answer: 23.1 µM (active)

Question: For `CCC1(C)CC(=O)c2c(ccc3oc(C(=O)Nc4ccc(C(C)=O)cc4)c(C)c23)O1` (stereo not drawn), which Potency is on record?
Answer: inactive

Question: With `CN(CC(=O)NCCc1ccccn1)S(=O)(=O)c1ccc(Cl)cc1` as the compound, how does the Potency read?
Answer: inactive

Question: With `CC1(C(=O)Nc2cccc(Oc3ccccc3)c2)CCN1Cc1ccccc1Cl` (stereo not drawn) as the compound, how does the Potency read?
Answer: inactive

Question: For `CCS(=O)(=O)c1ccc(O)c(NC(=O)COc2ccc(Cl)cc2)c1`, which Potency is on record?
Answer: inactive

Question: Which Potency does the source give for `Cn1c(=N)n(CC(O)c2cccs2)c2ccccc21` (stereo not drawn) here?
Answer: inactive

Question: Which Potency does the source give for `COc1ccc(-n2c(SC)nc3sc4c(c3c2=O)CCN(C(C)=O)C4)cc1` here?
Answer: inactive

Question: With `O=C(Nc1cc(F)ccc1F)c1ccc2c(=O)n3c(nc2c1)CCC3` as the compound, how does the Potency read?
Answer: inactive

Question: For `CCCNC(=O)c1cc(C2CCCN(C(=O)c3ccc4c(c3)CCO4)C2)on1` (stereo not drawn), which Potency is on record?
Answer: inactive

Question: For `CC1(C(=O)NS(=O)(=O)c2cccc(OC(F)F)c2)CCN1C(=O)C1CC1` (stereo not drawn), which Potency is on record?
Answer: inactive

Question: Which Potency does the source give for `Fc1ccc(-c2nnc(CSc3nnc(-c4ccc5c(c4)OCO5)o3)o2)cc1` here?
Answer: inactive

Question: For `Cc1nnc(-c2ccc(Oc3ccc(C)c(C)c3)c([N+](=O)[O-])c2)o1`, which Potency is on record?
Answer: 14.6 µM (active)

Question: For `Nc1cccc(OCCCCCOc2cccc(N)c2)c1`, which Potency is on record?
Answer: inactive

Question: With `O=C(CC1C(=O)N(c2ccccc2)C(=O)N1CCc1cccs1)Nc1ccc(F)cc1` (stereo not drawn) as the compound, how does the Potency read?
Answer: inactive

Question: Which Potency does the source give for `NC(=O)C1(N2CCCC2)CCN(Cc2ccccc2)CC1` here?
Answer: inactive

Question: For `Cc1ccc(OCC(=O)Nc2ccccc2Sc2ccc(Cl)cc2)c([N+](=O)[O-])n1`, which Potency is on record?
Answer: 9.2 µM (active)

Question: With `O=C(NCc1cccnc1)c1cc(C2CCCCN2C(=O)CCc2ccccc2)on1` (stereo not drawn) as the compound, how does the Potency read?
Answer: inactive

Question: Which Potency does the source give for `CCC(C)NCCOCCOc1ccc(Br)cc1C` (stereo not drawn) here?
Answer: 20.6 µM (active)

Question: With `CC(C)c1cc(C(=O)NC2CCCCCC2)c2ccccc2n1` as the compound, how does the Potency read?
Answer: inactive

Question: For `Cc1cc2ccccc2n1CCNC(=O)c1ccc(F)cc1`, which Potency is on record?
Answer: inactive

Question: For `COc1ccc(CCNC(=O)c2cn(C)c3ccc(S(=O)(=O)N(C)C4CCCCC4)cc3c2=O)cc1OC`, which Potency is on record?
Answer: inactive

Question: Which Potency does the source give for `CCC(=O)Nc1c(S(=O)(=O)c2ccccc2)c2nc3ccccc3nc2n1Cc1ccccc1` here?
Answer: 4.11 µM (active)

Question: With `S=C(NN=Cc1ccccn1)Nc1ccccn1` as the compound, how does the Potency read?
Answer: inactive

Question: Which Potency does the source give for `O=C(NN=Cc1ccc2c(c1)CCC2)c1ccccc1O` here?
Answer: inactive

Question: With `Cc1ccc(C)c(NC(=O)CCC(=O)NNC(=O)c2cccs2)c1` as the compound, how does the Potency read?
Answer: inactive
